FH mod: Identification of activators of human fumarate hydratase by quantitative high-throughput screening; Fumarate hydratase, mitochondrial (Homo sapiens), P07954; FH coupled MDH/diaphorase resazurin fluorescence, 15 min; Potency, µM (series often up to 79.9 µM), hits mostly inhibitors; 54,000 tested, 0.22% active; note: the screen sought activators but most active calls are inhibition curves; nearly all actives have a fitted effect of over 45% in size
HTT-AS act: activates huntingtin-antisense promoter activity. HEK293 HTT-AS promoter firefly luciferase reporter, 24 h; response scale: percent change from vehicle, -100% = no light. 48,000 tested, 0.24% active. Potency, µM (top dose mostly 57.5 µM), usual class: activators; note: nearly all actives have a fitted effect of over 55% in size
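Quantitative HTS used concentration series of up to 57.5 uM final on HEK293 luciferase reporter cells, 24 h at 37 degrees C. Readout was Dual-Glo firefly luminescence.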
HTT promoter inh: inhibits huntingtin promoter activity; HEK293 HTT promoter firefly luciferase reporter, 24 h; Potency, µM (top dose mostly 57.5 µM), hits mostly inhibitors; 48,000 tested, 0.93% active; note: nearly all actives have a fitted effect of over 50% in size
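HEK293 Fluc reporter, 2,500 cells/well, 24 h pre-culture; cpds up to 57.5 uM final, 24 h 37 degrees C; Dual-Glo, 10 min RT; normalized vehicle = 0%, zero RLU = -100%.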
NTMT1 inhibitor: inhibitors of human N-terminal methyltransferase NTMT1 | 59,000 tested, 2.5% active | Potency, µM (top dose mostly 114 µM), actives largely listed as inhibitors | NTMT1 MTase-Glo SAH luminescence, purified enzyme | Q9BV86; note: nearly all actives have a fitted effect of over 65% in size
Target sequence (Q9BV86 whole entry, looked up): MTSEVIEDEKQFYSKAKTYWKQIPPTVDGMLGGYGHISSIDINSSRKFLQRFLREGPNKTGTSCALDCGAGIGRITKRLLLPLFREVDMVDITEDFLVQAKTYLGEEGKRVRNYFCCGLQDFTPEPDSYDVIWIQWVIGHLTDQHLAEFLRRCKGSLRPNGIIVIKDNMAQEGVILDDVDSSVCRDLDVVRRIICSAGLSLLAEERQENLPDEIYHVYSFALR
NNMT counter: human NNMT inhibition, NTMT1 counter-screen | 120 tested, 10% active | shares compounds with NTMT1 inhibitor | AID 1645878 | NNMT MTase-Glo luminescence, SAH detection | Potency, µM (series often up to 57.1 µM), hits mostly inhibitors
Target sequence (P40261 whole entry, looked up): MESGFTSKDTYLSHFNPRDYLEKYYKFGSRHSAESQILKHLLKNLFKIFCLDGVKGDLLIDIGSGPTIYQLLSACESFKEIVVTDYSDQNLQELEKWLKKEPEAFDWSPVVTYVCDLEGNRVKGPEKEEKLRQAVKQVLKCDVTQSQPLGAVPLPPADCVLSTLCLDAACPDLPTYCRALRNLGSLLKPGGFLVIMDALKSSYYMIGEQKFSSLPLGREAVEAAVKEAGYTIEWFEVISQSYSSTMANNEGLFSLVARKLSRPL
A number is an active result; i = inactive; ? = inconclusive; nt = no result shown; ! = repeats disagree. Sampled rows, rich in hits. Any-hit rate of the full collection: about 2.6%. Calls come from the whole dose curve; as a rule, active = well fitted curve in the direction sought with a large enough effect; inconclusive = small, poorly fitted or top-dose-only effect, or another doubt; inactive = no such curve, though single readings can be large; an effect the other way counts as inactive or inconclusive.

SMILES | FH mod | HTT-AS act | HTT promoter inh | NTMT1 inhibitor | others
CCOC(=O)c1c(C(C#N)=CN)c2ccc(Cl)c(Cl)c2n1C | i | i | i | 79.4µM
COc1cc2cc(c1Cl)N(C)C(=O)C[C@H](OC(=O)C(C)C)[C@]1(C)O[C@@H]1[C@H](C)[C@@H]1C[C@@](O)(NC(=O)O1)[C@H](OC)/C=C/C=C(\C)C2 | nt | nt | nt | i
Cc1ccc(-n2nccn2)c(C(=O)N2CCN(c3nc4cc(Cl)ccc4o3)CCC2C)c1 (stereo unspecified) | i | nt | nt | i
Clc1ccc(C(c2ccc(Cl)cc2)n2cc[n+](CC(OCc3ccc(Cl)cc3Cl)c3ccc(Cl)cc3Cl)c2)cc1 (stereo unspecified) | ? | i | ? | 30.4µM
Clc1ccc(COC(Cn2ccnc2)c2ccc(Cl)cc2Cl)cc1 (stereo unspecified) | i | i | i | i
N#C/C(=C/c1ccc(O)c(O)c1)C(N)=S | 12.6µM! | nt | nt | ?
Cc1c(P(=S)(c2ccccc2)c2ccccc2)c2ccccc2n1C | nt | nt | nt | i
O=c1oc2ccccc2c(O)c1C(CC(O)c1ccc(-c2ccc(Br)cc2)cc1)c1ccccc1 (stereo unspecified) | ? | i | i | 89.1µM
CN(N=O)c1cc(O)ccc1O | 2.24µM | nt | nt | nt
Cc1c(P(=S)(c2ccccc2)c2ccccc2)[n+]2ccccc2n1C | nt | nt | nt | 15.8µM!
CCCCCCC1C(=O)O[C@H](C)[C@H](NC(=O)c2cccc(NC=O)c2O)C(=O)O[C@@H](C)[C@@H]1OC(=O)CC(C)C (stereo partly specified) | i | nt | nt | i
O=C(Nc1nc2ccccc2s1)c1cccn(Cc2ccccc2)c1=O | i | i | ? | i
CC[C@]1(O)CC[C@H]2[C@@H]3CCC4=CCCC[C@@H]4[C@H]3CC[C@@]21C | i | i | i | 12.6µM
O=C(O)c1ccc(O)c2ncc(N3CCCNCC3)cc12 | nt | nt | nt | i
CCCN1CCc2cccc3c2[C@H]1Cc1ccc(O)c(O)c1-3 | 7.94µM | nt | nt | nt
C[C@@]12OC(=O)[C@]1([C@@H](O)[C@@H]1C=CCCC1)NC(=O)[C@@H]2CCCl | nt | nt | nt | i
CC1Oc2cc3c(-c4c(O)cc(O)c5c(O)c6c(cc45)OC(C)C(C)C6=O)c(O)cc(O)c3c(O)c2C(=O)C1C (stereo unspecified) | ? | nt | nt | 17.8µM
Nc1ccc(N)cc1 | i | i | i | ?
Cc1ccc([N+](=O)[O-])[c]2c1[O][Hg]2 | ? | i | ? | 0.891µM
COc1cccc(NCC(F)Cn2c3ccc(Br)cc3c3cc(Br)ccc32)c1 (stereo unspecified) | i | nt | nt | i
Nc1c(C(=O)Nc2ccc(OC(F)(F)F)cc2)sc2nc3c(cc12)N1CCC3CC1 | i | i | 7.94µM | i
Nc1ccccc1 | i | i | i | 20µM
C[C@]12CC[C@H]3[C@@H](CCC4=CC(=O)CC[C@@H]43)[C@@H]1CC[C@@H]2O | i | i | i | ?
CC(=O)c1ccc(NC(=O)c2sc3nc4c(cc3c2N)N2CCC4CC2)cc1 | i | i | i | i
Cc1ccccc1Cn1cccc(C(=O)Nc2nc3ccccc3s2)c1=O | i | i | 0.316µM | i
SMILES | FH mod | HTT-AS act | HTT promoter inh | NTMT1 inhibitor | others
CN1CCCC1CCOC(c1cc2nccc(C(=O)O)c2[nH]1)c1ccccc1Cl (stereo unspecified) | i | nt | nt | i
C[C@]12CC[C@@H]3c4ccc(OC(=O)N(CCCl)CCCl)cc4CC[C@H]3[C@@H]1CC[C@@H]2O | i | i | i | 22.4µM
C[C@@H]1CCC/C=C/[C@H]2C[C@@H](O)C[C@@H]2[C@@H](O)/C=C/C(=O)O1 | i | nt | nt | i
CCOC(=O)c1ccc(NC(=O)c2cccn(Cc3ccccc3F)c2=O)cc1 | i | i | 1.41µM | i
CC(=O)O[C@@H]1[C@@H](O)[C@H]2O[C@@H]3C=C(C)[C@@H](O)C[C@]3(CO)[C@]1(C)[C@]21CO1 | i | nt | nt | i
Cc1cccc(Cn2cccc(C(=O)Nc3ccc(F)cc3F)c2=O)c1 | i | i | 28.2µM | i
CC1CCCC(=O)CCC/C=C/c2cc(O)cc(O)c2C(=O)O1 (stereo unspecified) | i | nt | nt | 7.94µM | NNMT counter=?
CC/C=C/C=C/C1(C)OC(OC)=C(C(=O)C2C(C)C(=O)c3cc(OC)c(O)c(O)c3C2(C)O)C1=O (stereo unspecified) | i | nt | nt | i
CC[C@H](C)[C@@H]([C@@H](CC(=O)N1CCC[C@H]1[C@H](OC)[C@@H](C)C(=O)N[C@@H](Cc1ccccc1)c1nccs1)OC)N(C)C(=O)[C@@H](NC(=O)C(C)(C)N)C(C)C | i | nt | nt | i
CCOC(=O)c1ccc(NC(=O)c2cccn(Cc3ccc(C)cc3)c2=O)cc1 | i | i | i | i
CC(N[C@H]1C[C@@H]1c1ccccc1)c1ccc2c(c1)OCCO2 (stereo partly specified) | nt | nt | nt | i
O=C1OC(c2ccc(O)c(S(=O)(=O)O)c2)(c2ccc(O)c(S(=O)(=O)O)c2)c2c(Br)c(Br)c(Br)c(Br)c21 | 27.6µM | i | i | 79.4µM

High-throughput results: PubChem BioAssay, National Center for Advancing Translational Sciences (NCATS)
